Assay results taken from the supplement of paper PMC10849652.
Of roughly 8,800 targets only a part is listed; those with a hit were picked by preference. About 0.5% of all pairs of compound and target were hits. Values without a mark were called inactive.

Tests used:
Assay in all cases: log2 fold change, soluble protein after heating vs DMSO (PISA); higher = thermal stabilisation; K562 lysate, 10 uM; active = over 0.2 and 3.5 SD of the protein, either way, in both replicates (recomputed)
vemurafenib = compound: CCCS(=O)(=O)Nc1ccc(F)c(C(=O)c2c[nH]c3ncc(-c4ccc(Cl)cc4)cc23)c1F [vemurafenib]
Outline: (§1)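 Soluble protein was defined as the supernatant remaining after 21,000xg for 90 min, following pooling of heated aliquots and adjustment to 0.5% NP-40 at 4°C. Before that, crude K562 extract at 1 mg/mL protein in PBS pH 7.4 with 1 mM MgCl2 was treated with 10 μM compound for 30 min and heated for 3 min across 48°C-58°C. Quantification used TMTpro 16plex LC-MS/MS with channel sums equalised, and values are log-two fold changes in thermal stability relative to solvent controls from duplicates.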

[1] = compound: CCCS(=O)(=O)Nc1ccc(F)c(C(=O)c2c[nH]c3ncc(Cl)cc23)c1F
Outline: as §1

barasertib = compound: CCN(CCCOc1ccc2c(Nc3cc(CC(=O)Nc4cccc(F)c4)[nH]n3)ncnc2c1)CCOP(=O)(O)O [barasertib]
Outline: as §1

[2] = compound: CC[C@@H]1C(=O)N(C)c2cnc(Nc3ccc(C(=O)NC4CCN(C)CC4)cc3OC)nc2N1C1CCCC1
Outline: as §1

volasertib = compound: CC[C@@H]1C(=O)N(C)c2cnc(Nc3ccc(C(=O)N[C@H]4CC[C@H](N5CCN(CC6CC6)CC5)CC4)cc3OC)nc2N1C(C)C [volasertib]
Outline: as §1

[3] = compound: CCn1c(C(=O)N(C2CC2)C2CC2)cc2c3c(ncn3C)c(Nc3cc(C)n(C)n3)nc21
Outline: as §1

[4] = compound: CCn1cc(-c2ccnc3[nH]c(-c4cccc(CN(C)C)c4)cc23)c(-c2ccc(NC(=O)N(C)C)cc2)n1
Outline: as §1

[5] = compound: CN1CCC(CNc2ccc3ncc(-c4cccc(OC(F)(F)F)c4)n3n2)CC1
Outline: as §1

saracatinib = compound: CN1CCN(CCOc2cc(OC3CCOCC3)c3c(Nc4c(Cl)ccc5c4OCO5)ncnc3c2)CC1 [saracatinib]
Outline: as §1

sotrastaurin = compound: CN1CCN(c2nc(C3=C(c4c[nH]c5ccccc45)C(=O)NC3=O)c3ccccc3n2)CC1 [sotrastaurin]
Outline: as §1

UniProt O00471, sequence (O00471 whole entry, looked up): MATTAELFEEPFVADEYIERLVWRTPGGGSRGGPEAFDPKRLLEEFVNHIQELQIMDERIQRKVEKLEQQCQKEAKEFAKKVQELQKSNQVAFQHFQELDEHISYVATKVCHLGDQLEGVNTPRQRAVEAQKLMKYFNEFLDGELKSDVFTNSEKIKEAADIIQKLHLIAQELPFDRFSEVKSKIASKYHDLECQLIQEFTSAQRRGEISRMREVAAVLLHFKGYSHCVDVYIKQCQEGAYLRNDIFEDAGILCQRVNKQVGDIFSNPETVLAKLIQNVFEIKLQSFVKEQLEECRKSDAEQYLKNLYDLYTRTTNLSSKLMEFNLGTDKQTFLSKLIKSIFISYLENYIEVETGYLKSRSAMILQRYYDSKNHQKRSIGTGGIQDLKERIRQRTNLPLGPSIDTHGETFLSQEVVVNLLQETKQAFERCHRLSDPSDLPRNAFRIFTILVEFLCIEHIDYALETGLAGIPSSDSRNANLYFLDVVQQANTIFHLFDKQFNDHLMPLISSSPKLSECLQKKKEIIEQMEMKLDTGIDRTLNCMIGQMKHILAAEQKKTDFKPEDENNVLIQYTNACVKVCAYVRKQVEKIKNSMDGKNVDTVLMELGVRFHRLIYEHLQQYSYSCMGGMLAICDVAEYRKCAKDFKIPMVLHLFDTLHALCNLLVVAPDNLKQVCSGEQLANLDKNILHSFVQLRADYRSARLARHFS
UniProt Q9NX74, sequence (Q9NX74 whole entry, looked up): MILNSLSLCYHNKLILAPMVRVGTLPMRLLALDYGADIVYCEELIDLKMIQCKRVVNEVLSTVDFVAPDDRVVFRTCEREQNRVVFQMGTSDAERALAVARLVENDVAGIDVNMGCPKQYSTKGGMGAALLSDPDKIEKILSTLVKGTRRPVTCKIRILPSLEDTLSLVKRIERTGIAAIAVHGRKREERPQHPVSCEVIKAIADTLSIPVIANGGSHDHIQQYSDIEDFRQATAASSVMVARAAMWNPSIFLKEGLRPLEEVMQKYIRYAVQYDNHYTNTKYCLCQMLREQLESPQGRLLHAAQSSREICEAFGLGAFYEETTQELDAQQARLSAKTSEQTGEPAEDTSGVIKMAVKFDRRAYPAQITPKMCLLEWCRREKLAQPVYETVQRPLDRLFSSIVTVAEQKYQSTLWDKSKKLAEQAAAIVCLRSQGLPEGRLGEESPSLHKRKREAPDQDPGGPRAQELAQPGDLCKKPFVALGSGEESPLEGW
UniProt P85037, sequence (P85037 whole entry, looked up): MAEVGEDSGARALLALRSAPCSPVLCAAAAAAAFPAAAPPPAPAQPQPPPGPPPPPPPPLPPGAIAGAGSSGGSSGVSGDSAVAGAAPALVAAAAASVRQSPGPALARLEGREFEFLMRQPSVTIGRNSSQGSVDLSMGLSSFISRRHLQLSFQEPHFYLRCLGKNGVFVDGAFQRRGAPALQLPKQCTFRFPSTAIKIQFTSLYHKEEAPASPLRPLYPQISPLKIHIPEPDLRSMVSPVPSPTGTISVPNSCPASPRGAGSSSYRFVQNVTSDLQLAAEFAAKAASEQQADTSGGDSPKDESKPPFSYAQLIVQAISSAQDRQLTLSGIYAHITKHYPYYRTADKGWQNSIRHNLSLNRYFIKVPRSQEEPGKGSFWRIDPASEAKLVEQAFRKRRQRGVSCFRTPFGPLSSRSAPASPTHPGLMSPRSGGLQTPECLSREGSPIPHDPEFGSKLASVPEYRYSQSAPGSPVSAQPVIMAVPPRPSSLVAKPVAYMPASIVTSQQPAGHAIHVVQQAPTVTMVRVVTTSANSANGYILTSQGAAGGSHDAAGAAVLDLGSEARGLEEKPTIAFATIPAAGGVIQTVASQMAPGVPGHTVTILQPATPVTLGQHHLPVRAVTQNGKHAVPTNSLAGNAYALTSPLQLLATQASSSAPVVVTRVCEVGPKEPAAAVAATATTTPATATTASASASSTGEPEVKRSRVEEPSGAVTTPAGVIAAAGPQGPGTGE
UniProt P62942, sequence (P62942 whole entry, looked up): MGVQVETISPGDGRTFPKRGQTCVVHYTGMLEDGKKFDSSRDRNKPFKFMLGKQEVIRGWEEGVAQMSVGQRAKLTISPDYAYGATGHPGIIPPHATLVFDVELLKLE
UniProt P22830, sequence (P22830 whole entry, looked up): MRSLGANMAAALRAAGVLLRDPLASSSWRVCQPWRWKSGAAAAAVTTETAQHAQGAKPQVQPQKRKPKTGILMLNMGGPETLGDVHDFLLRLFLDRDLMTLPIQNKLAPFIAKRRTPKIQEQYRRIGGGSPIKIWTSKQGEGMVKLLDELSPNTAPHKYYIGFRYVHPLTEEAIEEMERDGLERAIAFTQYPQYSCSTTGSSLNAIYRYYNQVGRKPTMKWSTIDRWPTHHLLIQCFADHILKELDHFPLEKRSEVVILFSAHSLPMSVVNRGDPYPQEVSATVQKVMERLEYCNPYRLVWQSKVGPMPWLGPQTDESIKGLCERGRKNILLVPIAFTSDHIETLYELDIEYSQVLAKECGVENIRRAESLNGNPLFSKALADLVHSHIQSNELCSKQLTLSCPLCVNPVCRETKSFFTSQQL
UniProt P60981, sequence (P60981 whole entry, looked up): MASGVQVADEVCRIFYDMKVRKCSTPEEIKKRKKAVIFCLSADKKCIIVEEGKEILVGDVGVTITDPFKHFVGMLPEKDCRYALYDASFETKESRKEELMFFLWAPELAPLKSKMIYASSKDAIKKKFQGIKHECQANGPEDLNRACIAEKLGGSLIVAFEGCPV
UniProt Q15723, sequence (Q15723 whole entry, looked up): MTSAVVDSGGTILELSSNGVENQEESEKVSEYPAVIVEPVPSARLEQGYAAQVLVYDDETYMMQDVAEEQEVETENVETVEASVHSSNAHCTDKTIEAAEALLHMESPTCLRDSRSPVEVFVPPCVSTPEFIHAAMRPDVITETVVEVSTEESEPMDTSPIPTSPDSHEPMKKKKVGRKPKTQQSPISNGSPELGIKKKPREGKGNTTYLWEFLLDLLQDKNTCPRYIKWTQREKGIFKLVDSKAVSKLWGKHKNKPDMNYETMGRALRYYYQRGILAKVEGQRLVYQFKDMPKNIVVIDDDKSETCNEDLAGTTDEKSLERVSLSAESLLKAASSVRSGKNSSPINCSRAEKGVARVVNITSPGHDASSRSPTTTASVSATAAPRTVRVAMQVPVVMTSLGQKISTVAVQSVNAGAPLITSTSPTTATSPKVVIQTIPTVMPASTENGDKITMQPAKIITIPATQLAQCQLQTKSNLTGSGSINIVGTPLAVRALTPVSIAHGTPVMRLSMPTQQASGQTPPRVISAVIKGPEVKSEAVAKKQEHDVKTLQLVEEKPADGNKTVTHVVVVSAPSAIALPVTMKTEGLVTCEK
UniProt Q6P4F2, sequence (Q6P4F2 whole entry, looked up): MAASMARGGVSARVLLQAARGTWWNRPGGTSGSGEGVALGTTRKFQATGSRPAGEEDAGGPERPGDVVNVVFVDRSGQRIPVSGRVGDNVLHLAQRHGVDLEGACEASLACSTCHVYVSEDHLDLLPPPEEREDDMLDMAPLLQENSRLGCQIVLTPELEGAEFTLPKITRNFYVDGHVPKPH
UniProt Q9NYY8, sequence (Q9NYY8 whole entry, looked up): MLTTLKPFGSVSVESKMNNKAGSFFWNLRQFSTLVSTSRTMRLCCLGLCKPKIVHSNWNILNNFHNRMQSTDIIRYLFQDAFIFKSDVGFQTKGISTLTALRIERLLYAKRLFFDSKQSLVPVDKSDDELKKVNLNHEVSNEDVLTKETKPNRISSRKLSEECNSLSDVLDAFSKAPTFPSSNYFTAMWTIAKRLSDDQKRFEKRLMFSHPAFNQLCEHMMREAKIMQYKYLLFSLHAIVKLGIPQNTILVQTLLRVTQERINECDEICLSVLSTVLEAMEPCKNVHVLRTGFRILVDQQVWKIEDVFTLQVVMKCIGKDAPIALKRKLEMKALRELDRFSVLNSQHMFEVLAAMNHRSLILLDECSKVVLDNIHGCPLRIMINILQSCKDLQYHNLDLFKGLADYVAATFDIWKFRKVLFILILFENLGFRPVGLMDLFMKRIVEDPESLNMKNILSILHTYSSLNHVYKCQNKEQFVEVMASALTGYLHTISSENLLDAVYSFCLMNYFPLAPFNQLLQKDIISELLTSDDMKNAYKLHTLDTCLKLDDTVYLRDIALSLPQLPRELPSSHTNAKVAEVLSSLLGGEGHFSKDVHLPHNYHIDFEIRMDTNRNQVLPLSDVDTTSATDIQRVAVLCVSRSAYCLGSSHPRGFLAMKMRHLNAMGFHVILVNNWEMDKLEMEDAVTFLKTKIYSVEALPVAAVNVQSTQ
UniProt P0DPD7, sequence (P0DPD7 whole entry, looked up): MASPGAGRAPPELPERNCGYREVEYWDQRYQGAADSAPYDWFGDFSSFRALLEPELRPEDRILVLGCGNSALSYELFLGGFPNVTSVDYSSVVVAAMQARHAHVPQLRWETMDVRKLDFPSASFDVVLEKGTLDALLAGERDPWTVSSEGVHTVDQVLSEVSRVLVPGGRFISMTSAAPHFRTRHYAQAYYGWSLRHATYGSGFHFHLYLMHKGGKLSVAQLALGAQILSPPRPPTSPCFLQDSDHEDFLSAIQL
UniProt Q9UI10, sequence (Q9UI10 whole entry, looked up): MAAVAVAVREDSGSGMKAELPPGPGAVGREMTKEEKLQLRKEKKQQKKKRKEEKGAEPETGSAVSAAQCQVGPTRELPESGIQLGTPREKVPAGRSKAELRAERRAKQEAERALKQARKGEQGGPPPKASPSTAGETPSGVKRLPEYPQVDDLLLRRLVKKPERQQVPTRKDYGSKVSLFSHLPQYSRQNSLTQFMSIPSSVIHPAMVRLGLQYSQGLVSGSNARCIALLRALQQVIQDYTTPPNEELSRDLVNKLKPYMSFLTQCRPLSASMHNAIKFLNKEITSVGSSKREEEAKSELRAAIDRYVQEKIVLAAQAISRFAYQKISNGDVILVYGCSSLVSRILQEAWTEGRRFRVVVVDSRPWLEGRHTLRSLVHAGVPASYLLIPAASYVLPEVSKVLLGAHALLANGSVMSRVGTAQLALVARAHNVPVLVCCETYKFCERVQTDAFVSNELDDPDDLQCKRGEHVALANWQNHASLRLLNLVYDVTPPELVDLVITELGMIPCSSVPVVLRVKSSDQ

| Target | log2 fold change (vemurafenib) | log2 fold change [1] | log2 fold change (barasertib) | log2 fold change [2] | log2 fold change (volasertib) | log2 fold change [3] | log2 fold change [4] | log2 fold change [5] | log2 fold change (saracatinib) | log2 fold change (sotrastaurin) |
| --- | --- | --- | --- | --- | --- | --- | --- | --- | --- | --- |
| ENO1 isoform 2 (UniProt P06733) | 0.02 | -0.005 | -0.09 | 0.073 | 0.004 | -0.021 | -0.263 | 0.269 (active) | 0.01 | 0.01 |
| FAU (UniProt E9PR30) | -0.009 | -0.015 | -0.17 | 0.005 | -0.002 | 0.036 | 0.33 (active) | -0.076 | -0.042 | -0.012 |
| EEF1AKMT4 (UniProt P0DPD7) | 0.135 | 0.008 | 0.126 | -0.025 | -0.072 | -0.035 | -0.129 | 0.052 | -0.033 | -0.004 |
| EIF2B3 (UniProt Q9NR50) | 0.013 | 0.021 | -0.008 | -0.028 | -0.02 | 0.044 | 0.287 (active) | -0.111 | 0.005 | -0.003 |
| GATAD2A isoform 3 (UniProt Q86YP4) | -0.014 | 0.019 | 0.008 | 0.012 | -0.014 | -0.004 | -0.058 | 0.022 | 0.022 | -0.002 |
| DUS2 (UniProt Q9NX74) | 0.022 | 0.032 | -0.026 | -0.033 | -0.071 | -0.016 | -0.095 | 0.023 | -0.095 | -0.017 |
| EIF2B4 isoform 2 (UniProt Q9UI10) | -0.034 | 0.02 | 0.006 | -0.038 | -0.017 | -0.004 | -0.02 | 0.002 | 0.006 | -0.004 |
| FDX2 (UniProt Q6P4F2) | 0.022 | -0.011 | 0.166 | 0.069 | 0.038 | -0.047 | -0.264 | -0.003 | -0.122 | -0.027 |
| ELF2 (UniProt Q15723) | -0.022 | -0.056 | -0.123 | 0.005 | 0.042 | 0.031 | 0.086 | -0.078 | -0.023 | -0.004 |
| ENGASE (UniProt Q8NFI3) | 0.034 | 0.05 | 0.003 | 0 | -0.035 | -0.031 | 0.028 | 0.052 | -0.019 | -0.008 |
| FASTKD2 (UniProt Q9NYY8) | -0.014 | -0.002 | 0.037 | 0.004 | -0.036 | 0.011 | -0.072 | 0.03 | 0.012 | 0.014 |
| FMNL1 isoform 3 (UniProt O95466) | 0.022 | -0.008 | -0.002 | 0.028 | -0.088 | -0.035 | 0.026 | -0.032 | 0.007 | -0.006 |
| EPRS (UniProt P07814) | 0.01 | -0.001 | 0.001 | -0.077 | -0.068 | 0.024 | -0.025 | -0.035 | 0.014 | 0.02 |
| FXR1 (UniProt P51114) | -0.047 | 0.009 | 0.01 | -0.036 | -0.022 | 0.018 | -0.107 | 0.012 | -0.036 | -0.011 |
| EXOC6 (UniProt Q8TAG9) | -0.041 | 0.033 | 0.032 | -0.033 | -0.047 | 0.032 | -0.05 | -0.075 | 0.018 | 0.06 |
| EDC3 (UniProt Q96F86) | -0.011 | 0.019 | -0.01 | 0.066 | -0.016 | -0.012 | -0.017 | -0.043 | 0.006 | 0.018 |
| EEFSEC (UniProt P57772) | 0.031 | 0.024 | 0.031 | -0.067 | -0.035 | -0.012 | -0.073 | 0.009 | -0.015 | -0.016 |
| GCLM (UniProt P48507) | 0.014 | 0.025 | -0.007 | 0 | -0.015 | -0.013 | -0.011 | -0.012 | 0.011 | -0.022 |
| EXOC5 (UniProt O00471) | 0.033 | 0.03 | 0.044 | -0.036 | -0.081 | 0.02 | 0.068 | -0.115 | 0.044 | 0.022 |
| ENSA isoform 3 (UniProt O43768) | -0.034 | -0.016 | -0.052 | 0.049 | 0.025 | 0.033 | 0.212 | -0.058 | -0.021 | -0.007 |
| FBXO38 (UniProt Q6PIJ6) | -0.042 | -0.024 | 0.052 | -0.121 | 0.037 | 0.028 | 0.006 | 0.036 | -0.039 | 0.027 |
| EPB41, A0A2R8Y6D0 | -0.019 | -0.004 | 0.043 | -0.108 | 0.006 | -0.24 | -0.047 | 0.594 (active) | -0.082 | 0.044 |
| FTSJ1 (UniProt Q9UET6) | -0.036 | -0.006 | -0.043 | -0.04 | -0.056 | -0.003 | 0.067 | 0.027 | -0.018 | 0.089 |
| FAM118A (UniProt Q9NWS6) | -0.013 | 0.011 | 0.018 | -0.017 | -0.009 | -0.031 | -0.135 | 0.077 | 0.063 | 0.025 |
| DSTN (UniProt P60981) | -0.006 | -0.002 | -0.005 | -0.015 | -0.013 | 0.015 | 0.025 | 0.035 | -0.005 | -0.011 |
| FKBP1A (UniProt P62942) | -0.138 | -0.028 | 0.092 | 0.107 | 0.163 | -0.036 | -0.854 (active) | 0.146 | 0.052 | -0.017 |
| ESPL1 (UniProt Q14674) | 0.049 | 0.204 | 0.054 | 0.039 | 0.09 | -0.002 | -0.047 | -0.012 | -0.065 | -0.023 |
| FECH isoform 2 (UniProt P22830) | 0.363 | -0.891 (active) | -0.082 | 0.477 | 0.078 | -0.03 | 0.128 | 0.699 | -0.287 | 0.014 |
| EBP (UniProt Q15125) | 0.056 | 0.024 | 0.069 | 0.071 | 0.038 | -0.024 | -0.354 | 0.044 | 0.135 | -0.103 |
| FOXK1 (UniProt P85037) | -0.01 | 0.008 | 0.025 | -0.007 | -0.019 | 0.013 | -0.014 | 0.026 | 0.005 | -0.012 |
